According to PubChem BioAssay AID651551 (Sanford-Burnham Center for Chemical Genomics, 2012):

assay: GAPDH versus PEG-3 reporter suppression – cell-based, luminescence, counter-screen for PEG-3 promoter inhibitor project, SAR follow-up (AID 651551); conditions: HeLa PEG-Prom / GAPDH luciferase reporter, 6 or 24 h, run 2, 6 h; at 99 µM (top of the series)

Row | SMILES | inhibition % (higher = more inhibition)
1 | CCCn1nc(C(=O)Nc2nc3ccccc3s2)c2ccccc2c1=O | 12.5%
2 | COc1ccccc1Nc1nc(-c2sc(NC(=O)c3ccco3)nc2C)cs1 | 72.7%
3 | O=C(Nc1nc(-c2ccccc2)cs1)c1nn(-c2ccccc2)c(=O)c2ccccc12 | 28.9%
4 | Cc1nc(NC(=O)c2ccccc2)sc1-c1csc(Nc2ccccc2Cl)n1 | -2.1%
5 | Cc1cc(NC(=O)c2ccccc2)n(-c2nc3ccccc3n2C)n1 | 16.7%
6 | Cc1cc(NC(=O)c2cccc(C)c2C)n(-c2nc3ccccc3[nH]2)n1 | 19.1%
7 | COCCCNC(=O)c1ccc(Cn2c(=O)c3ccccc3n(Cc3ccccc3C#N)c2=O)cc1 | 21.9%
8 | COc1ccc(-n2nc(C(=O)NCC(=O)Nc3cc(OC)c(OC)c(OC)c3)c3ccccc3c2=O)cc1OC | 26.1%
9 | CCn1nc(C(=O)Nc2nc(-c3ccccn3)cs2)c2ccccc2c1=O | 72.7%
10 | COc1ccc(Cl)cc1Nc1nc(-c2sc(NC(=O)c3ccccc3)nc2C)cs1 | 33.6%
11 | Cc1nc(NC(=O)c2ccccc2)sc1-c1csc(Nc2cccc(Cl)c2C)n1 | 35.5%
12 | Cc1cc(NC(=O)c2ccccc2C(F)(F)F)n(-c2nc3ccccc3[nH]2)n1 | 91.4%
13 | Cc1cc(NC(=O)c2ccccc2C)n(-c2nc3ccccc3[nH]2)n1 | 26.1%
14 | O=C(Nc1nccs1)c1nn(-c2ccccc2)c(=O)c2ccccc12 | 50.3%
15 | Cc1ccc(Cl)cc1Nc1nc(-c2sc(NC(=O)c3ccco3)nc2C)cs1 | 71%
16 | CCCn1nc(C(=O)Nc2nc(-c3ccccn3)cs2)c2ccccc2c1=O | 64.7%
17 | Cc1nc(NC(=O)c2ccccc2)sc1-c1csc(Nc2ccccc2)n1 | 74.5%
